IDH1 R132H inh: human IDH1 R132H inhibition. O75874. IDH1-R132H enzyme, NADPH consumption, diaphorase/resazurin fluorescence. Potency, µM (doses to about 76.6 µM), without a hit: at the top dose activity change, negative = inhibition, hits mostly inhibitors. 0.093% of 390,000 active; further: potency means the concentration at half of the fitted maximal effect; on the % scale 0 is the no-effect control and ±100 the full control effect; nearly all actives have a fitted effect of over 65% in size
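IDH1-R132H (0.5 ug/mL dispensed) in pH 7.5 Tris buffer was preincubated 30 min with compound, then given a substrate mix of 0.016 mM NADPH and 2 mM alpha-KG for 80 min at room temperature; remaining NADPH was read by diaphorase/resazurin fluorescence.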
Vif-APOBEC3F blk: inhibitors of Vif-A3F interaction; AID 602313; Potency, µM (doses to about 46.1 µM), without a hit: at the highest dose activity, negative = active; HeLa A3F-eYFP + Vif (tagged APOBEC3F with the HIV-1 protein that degrades it), YFP fluorescence increase; 0.2% of 390,000 active; further: potency means the concentration at half of the fitted maximal effect; % of control where 0% means no effect; nearly all actives have a fitted effect of over 65% in size
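HeLa cells stably expressing Vif plus C-terminally eYFP-tagged A3F were seeded, incubated overnight at 37 deg C, dosed with compound, incubated overnight again at 37 deg C. Yellow fluorescence (Ex 488/Em 500-530) reported blocked Vif-mediated A3F-eYFP degradation.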
Pin1 inhibitor: blocks the human prolyl isomerase Pin1; 0.009% of 390,000 active; Potency, µM (highest dose often 115 µM), for the others: at the highest dose activity, negative = inhibition, hits mostly inhibitors; Pin1 FP peptide displacement, HiFluor488, 10 min; Q13526; AID 504891; active means well fitted inhibition curve with a large enough effect in the polarisation, with a control signal flat, not every such curve was filed as active; inconclusive means small, poorly fitted or top-dose-only effect, or effect the other way, or a change in a side signal; inactive means no such curve, though single readings can be large or run the other way; the % refers to the polarisation; further: potency means the concentration at half of the fitted maximal effect; on the % scale 0 is the no-effect control and ±100 the full control effect
Target sequence (Q13526 whole entry, looked up): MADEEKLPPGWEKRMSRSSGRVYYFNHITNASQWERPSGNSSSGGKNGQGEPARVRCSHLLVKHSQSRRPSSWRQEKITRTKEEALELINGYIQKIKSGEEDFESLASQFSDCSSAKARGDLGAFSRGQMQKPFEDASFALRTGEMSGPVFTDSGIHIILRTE
LDHA inh: inhibitors of human lactate dehydrogenase A | AID 1347041 | activity change, % (values are at about 110 or 230 µM) | purified LDHA, NADH/diaphorase-resazurin fluorescence; stronger effect = lower value | P00338 | 0.15% of 480,000 active; in the data active means activity change below about -30%; inconclusive means mostly about -25% to -30%;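 further: plate controls were DMSO wells for no effect and wells without enzyme for full effect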
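Human LDH5 (2 nM) was incubated with 0.06 mM NADH and 0.2 mM pyruvate for 5 min at room temperature in Tris pH 7.4. Remaining NADH was coupled through diaphorase/resazurin, and resorufin fluorescence was read at 0 and 20 min.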
Tb PGK inh: blocks T. brucei phosphoglycerate kinase | P07378 | PGK/GAPDH coupled, Kinase-Glo luminescence, 60 min | Potency, µM (top dose mostly 57.5 µM), for the others: at the top dose activity change, negative = inhibition, hits mostly inhibitors | 0.043% of 380,000 active | AID 602233; further: potency means the concentration at half of the fitted maximal effect; on the % scale 0 is the no-effect control and ±100 the full control effect; nearly all actives have a fitted effect of over 60% in size
Target sequence (P07378 whole entry, looked up): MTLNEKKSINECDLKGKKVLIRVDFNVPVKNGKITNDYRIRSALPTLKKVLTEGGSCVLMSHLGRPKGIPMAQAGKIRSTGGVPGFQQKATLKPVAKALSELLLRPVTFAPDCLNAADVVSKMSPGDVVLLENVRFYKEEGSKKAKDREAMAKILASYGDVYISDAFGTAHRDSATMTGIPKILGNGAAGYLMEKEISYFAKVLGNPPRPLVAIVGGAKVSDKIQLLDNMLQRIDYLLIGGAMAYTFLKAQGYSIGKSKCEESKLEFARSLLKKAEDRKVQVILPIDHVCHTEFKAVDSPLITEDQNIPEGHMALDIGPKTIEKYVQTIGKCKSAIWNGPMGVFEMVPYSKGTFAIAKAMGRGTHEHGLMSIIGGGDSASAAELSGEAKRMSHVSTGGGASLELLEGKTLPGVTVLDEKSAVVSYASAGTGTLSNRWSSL
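Luminescent ATP detection (Kinase-Glo Plus) follows a 60-minute room-temperature incubation, with wells lacking PGK as controls. Buffer: 100 mM TEA (pH 7.6), 5 mM MgCl2, 0.01% Tween-20. Coupling enzyme GAPDH (100 nM final) supplies unstable 1,3-BPG in-well.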
Vif-A3G inh: inhibitors of Vif-APOBEC3G interaction; HeLa A3G-eYFP + Vif (tagged APOBEC3G with the HIV-1 protein that degrades it), YFP fluorescence, overnight; Potency, µM (top dose mostly 46.1 µM), for inactives: at the top dose activity, negative = active, usual class: inhibitors; 0.076% of 410,000 active; AID 602310; further: potency means the concentration at half of the fitted maximal effect; on the % scale 0 is the no-effect control and ±100 the full control effect; nearly all actives have a fitted effect of over 60% in size
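HeLa cells stably expressing Vif and C-terminally eYFP-tagged A3G, seeded overnight at 37 deg C, then exposed to compound by pintool overnight at 37 deg C. Rise in yellow fluorescence (Ex 488/Em 500-530, Acumen) marks blocked Vif-driven A3G degradation.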
Starred values were filed as active, the others as inactive; i = inactive; ? = inconclusive; . = no result given; ! = a repeat was not active. This is a sample that favours compounds with a hit; in the whole collection about 0.49% have one here. Unless noted, the call rests on the fitted dose curve; in most records, active means well fitted curve in the direction sought with a large enough effect; inconclusive means small, poorly fitted or top-dose-only effect, or another doubt; inactive means no such curve, though single readings can be large; an effect the other way counts as inactive or inconclusive.

SMILES	IDH1 R132H inh	Vif-APOBEC3F blk	Pin1 inhibitor	LDHA inh	Tb PGK inh	Vif-A3G inh
N#Cc1nc(-c2ccc(F)cc2)oc1N1CCN(Cc2ccccc2)CC1	.	.	.	-34.4*	.	.
CC(C)COc1ccc(C(=O)N/C(=C/c2cccc([N+](=O)[O-])c2)C(=O)O)cc1	2.8%	-9.4%	?	-2.7	-0.3%	10µM*
O=[N+]([O-])c1ccc(C2=Nc3cc(Cl)ccc3OC2)cc1	-0.7%	25.1µM*	?	-0.5	-16.8%	-5.0%
CC(CC(=O)C1C(C)C=CCC1(C)C)NCc1ccccc1 (configuration not stated)	.	.	.	-9.9	.	.
c1cc2c3c(cccc3c1)/C(=N/OCC1CO1)C2 (configuration not stated)	.	.	.	-30.8*	.	.
O=C(O)c1ccccc1NS(=O)(=O)c1cccc(C(F)(F)F)c1	-4.5%	-0.5%	6.1%	4.8	-5.7%	2.2%
O=C(Cc1ccccc1)N/N=C/c1ccc(-c2ccc([N+](=O)[O-])cc2)o1	9.1%	?	?	-8.1	8.1%	7.94µM*
CC(C)(C)C(=O)/C=c1/[nH]c(=O)/c(=C/c2cccc(C(F)(F)F)c2)s1	.	.	.	-11.3	.	.
CC1(C)CCCN(C(=O)c2coc(=O)c(Br)c2)C1	0.3%	-3.2%	.	-12.9	6.31µM*	-0.8%
CCc1ccc(-c2cc(C(F)F)n3nc(C)c(Br)c3n2)cc1	.	.	.	4.3	.	.
CCN1C(=O)/C(=C/c2ccc(N3CCCC3)cc2)NC1=S	1.4%	25.1µM*	?	2.2	-3.7%	8.91µM*
Cn1cnc2c1c(=O)n(CC(=O)NCc1ccccc1Cl)c(=O)n2C	.	.	.	-12.5	.	.
Cc1cc(NC(=O)c2nc3ccccc3nc2NCc2ccccc2)ccc1Br	.	.	.	3.6	.	.
N#C/C(=C\N1CCN(Cc2ccc3c(c2)OCO3)CC1)c1nc2ccccc2s1	4.3%	28.2µM*	?	-2.1	-2.3%	?
Cn1nnnc1SCc1nc2scc(-c3ccc(Cl)cc3)c2c(=O)[nH]1	1.9%	22.4µM*	?	-10.4	-1.0%	-21.3%
Cc1cccc(OCc2nc(C)c(C(=O)Nc3cc(C)ccc3C)s2)c1	.	.	.	-35.3*	.	.
CC(c1ccco1)N(C(=O)Cc1c[nH]c2ccccc12)C1CC1 (configuration not stated)	.	.	.	-4.9	.	.
Cc1cccc(-c2noc(-c3ccc(NCc4ccco4)c([N+](=O)[O-])c3)n2)c1	-3.7%	10µM*	-3.1%	-5.9	1.3%	1.0%
CCC(C(=O)Nc1c(C)cc(C)cc1C)n1c2ccccc2c2nc(=O)cc(C)n21 (configuration not stated)	.	.	.	4.4	.	.
CC1CCN(C(=O)C(C)Sc2nc(-c3ccccc3)cc(C(F)(F)F)n2)CC1 (configuration not stated)	1.3%	-3.6%	-0.1%	3.3	-3.9%	20µM*!
CCc1ccc(N2C=C(C(=O)OC)C(c3ccc(OC)cc3)C(C#N)=C2N)cc1 (configuration not stated)	.	.	.	1.9	.	.
O=C1CC(N2CCN(S(=O)(=O)c3ccccc3F)CC2)C(=O)N1c1ccccc1F (configuration not stated)	2.9%	-1.5%	-3.1%	-34.9*	-2.7%	-3.5%
CCN(CC)c1ccc(/C=C(\C#N)c2ccccn2)cc1	-2.4%	?	?	-5.6	i	10µM*
CSc1ccccc1C(=O)Nc1c(C)cc(C)cc1C	.	.	.	-31.8*	.	.
CCOC(=O)N1CCN(/C=C(\C#N)c2nc3ccccc3s2)CC1	6.6%	25.1µM*	?	-9.9	-7.2%	22.4µM*
SMILES	IDH1 R132H inh	Vif-APOBEC3F blk	Pin1 inhibitor	LDHA inh	Tb PGK inh	Vif-A3G inh
COc1ccc(Cn2c(C3CCCCC3)nc3c(c(=O)c4ccccc4n3C)c2=O)cc1	?	3.0%	26.7%	-7.7	-2.6%	2.4%
Nc1c(C(=O)Nc2ccc(C(=O)O)cc2)sc2nc3c(cc12)CCCC3	6.9%	-1.8%	-0.9%	0.3	-7.1%	-1.3%
Cc1cc2c(cc1C)NC(CC(=O)NCc1ccccc1)C(=O)N2 (configuration not stated)	5.0%	28.2µM*	25.2%	6.7	2.3%	3.3%
O=C(N/N=C/c1ccsc1)c1cccc(C(F)(F)F)c1	.	.	.	3.2	.	.
Cc1ccc(Nc2nc(Cl)c(C=O)s2)cc1Cl	-1.3%	22.4µM*	?	-4.6	-5.4%	?
FC(F)(F)c1ccccc1NC(=S)NN=C1CCCCCC1	-12.5%	6.31µM*	-1.2%	0.5	-2.5%	?
COc1ccc(N2CCN(C(C)C(=O)N3CCCC3)CC2)cc1 (configuration not stated)	6.7%	-19.5%	-15.7%	-38.0*	-5.5%	0.5%
COc1ccc(S(=O)(=O)N2CCN(CC(=O)Nc3c(C)n[nH]c3C)CC2)cc1OC	3.0%	8.5%	2.9%	-35.6*	2.4%	-3.5%
Cc1ccc(C(=O)O)cc1Nc1nc2ccccc2n2nnnc12	-3.5%	11.2µM*	?	-9.8	-3.1%	-23.5%
CCC(CC)C(=O)Nc1ccc(C)cc1C	.	.	.	1.5	.	.
O=C(Cn1c(-c2cscn2)nc2ccccc21)Nc1ccc(N2CCCCC2)cc1	.	.	.	9.1	.	.
O=C(/C=C/c1cccc2cccnc12)OCc1cc(-c2ccc(Cl)cc2)no1	.	.	.	0.4	.	.
CCOC(=O)Cn1c(=O)c(-c2ccccc2N)nc2ccccc21	11.3%	-12.8%	-1.3%	3.2	-4.3%	-3.6%
CCc1nc(NC(CC)CO)c(C#N)c2c1CCCC2 (configuration not stated)	.	.	.	-33.6*	.	.
COc1ccccc1CNC(=O)c1sc(-c2ccc(OC)c(OC)c2)nc1C	.	.	.	-5.4	.	.
NC(=O)C(OC(=O)C12CC3CC(CC(C3)C1)C2)c1ccccc1 (configuration not stated)	.	.	.	-5.9	.	.
O=C(CSCc1ccccc1)c1ccc[nH]1	.	.	.	7.4	.	.
C/C(=N/Nc1ccc(S(N)(=O)=O)cc1[N+](=O)[O-])c1ccc(Cl)cc1Cl	.	.	.	3.5	.	.
Cc1ccc(N2C(=O)CCSC23C(=O)N(Cc2ccc(F)cc2)c2ccccc23)cc1 (configuration not stated)	?	0.4%	-0.6%	-9.5	9.4%	-5.9%
COc1ccc(/C=c2\s/c(=C/C(=O)c3ccc(C)cc3)[nH]c2=O)c(OC)c1	-1.4%	25.1µM*	?	-1.9	0.3%	?
O=C(Nc1ccccc1)c1nnc(C(=O)N2CCC(CC(=O)N3CCCCCC3)CC2)s1	.	.	.	3.3	.	.

Screens (PubChem BioAssay)
